Test results taken from ChEMBL document CHEMBL1961873, “Compounds: GSK PKIS; Assays: Nanosyn kinase panel” (2012).

Assays:
[1] = target: T1, Serine/threonine-protein kinase Nek9 (Homo sapiens) (UniProt Q8TD19); conditions: at 1 µM;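 further: each value is a mean percent inhibition of NEK9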
T1 sequence (whole entry): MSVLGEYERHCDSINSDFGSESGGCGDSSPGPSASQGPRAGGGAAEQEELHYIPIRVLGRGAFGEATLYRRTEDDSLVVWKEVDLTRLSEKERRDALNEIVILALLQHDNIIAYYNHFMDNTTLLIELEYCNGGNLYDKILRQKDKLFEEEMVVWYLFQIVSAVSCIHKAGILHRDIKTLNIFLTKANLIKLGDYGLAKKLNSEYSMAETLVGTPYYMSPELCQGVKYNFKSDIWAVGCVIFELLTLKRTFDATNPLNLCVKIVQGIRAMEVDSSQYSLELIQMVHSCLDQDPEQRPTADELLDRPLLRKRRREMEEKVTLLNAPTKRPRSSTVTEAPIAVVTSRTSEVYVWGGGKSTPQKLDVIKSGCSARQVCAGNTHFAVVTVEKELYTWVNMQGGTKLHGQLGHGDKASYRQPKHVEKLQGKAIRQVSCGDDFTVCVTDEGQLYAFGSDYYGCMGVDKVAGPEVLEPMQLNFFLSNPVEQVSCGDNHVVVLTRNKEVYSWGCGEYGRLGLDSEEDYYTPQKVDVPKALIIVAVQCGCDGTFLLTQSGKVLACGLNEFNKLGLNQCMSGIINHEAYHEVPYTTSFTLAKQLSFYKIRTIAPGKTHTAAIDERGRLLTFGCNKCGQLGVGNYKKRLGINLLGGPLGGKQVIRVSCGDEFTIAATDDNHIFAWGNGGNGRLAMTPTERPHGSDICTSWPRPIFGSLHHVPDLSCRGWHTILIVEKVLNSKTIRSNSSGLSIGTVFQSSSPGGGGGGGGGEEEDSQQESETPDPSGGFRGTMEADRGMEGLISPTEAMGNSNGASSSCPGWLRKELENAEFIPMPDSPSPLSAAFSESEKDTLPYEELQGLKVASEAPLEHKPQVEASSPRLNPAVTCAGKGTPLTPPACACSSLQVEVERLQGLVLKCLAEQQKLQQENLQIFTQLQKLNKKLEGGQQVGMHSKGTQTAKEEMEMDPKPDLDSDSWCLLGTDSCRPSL

[2] = target: Serine/threonine-protein kinase PLK1 (Homo sapiens) (UniProt P53350); conditions: at 0.1 µM
Serine/threonine-protein kinase PLK1 (Homo sapiens), sequence (P53350 whole entry): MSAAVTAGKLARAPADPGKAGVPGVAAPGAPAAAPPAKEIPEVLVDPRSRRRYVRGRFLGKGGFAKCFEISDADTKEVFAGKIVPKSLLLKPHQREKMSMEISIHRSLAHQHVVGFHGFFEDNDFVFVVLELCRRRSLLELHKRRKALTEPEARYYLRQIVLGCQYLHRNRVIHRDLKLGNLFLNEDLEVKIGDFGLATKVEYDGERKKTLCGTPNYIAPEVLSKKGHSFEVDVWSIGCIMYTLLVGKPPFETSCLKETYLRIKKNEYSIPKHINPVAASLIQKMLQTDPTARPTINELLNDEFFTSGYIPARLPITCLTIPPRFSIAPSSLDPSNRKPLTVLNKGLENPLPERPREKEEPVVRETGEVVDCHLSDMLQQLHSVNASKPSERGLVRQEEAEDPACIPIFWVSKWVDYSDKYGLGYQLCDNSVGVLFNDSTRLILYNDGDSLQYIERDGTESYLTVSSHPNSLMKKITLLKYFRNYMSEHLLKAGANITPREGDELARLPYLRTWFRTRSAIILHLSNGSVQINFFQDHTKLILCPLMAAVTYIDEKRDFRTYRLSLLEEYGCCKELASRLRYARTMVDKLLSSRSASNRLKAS

[3] = target: Serine/threonine-protein kinase PLK1 (Homo sapiens) (UniProt P53350); conditions: at 1 µM
[4] = target: T2, Dual specificity protein kinase TTK (Homo sapiens) (UniProt P33981); conditions: at 0.1 µM
T2 sequence (whole entry): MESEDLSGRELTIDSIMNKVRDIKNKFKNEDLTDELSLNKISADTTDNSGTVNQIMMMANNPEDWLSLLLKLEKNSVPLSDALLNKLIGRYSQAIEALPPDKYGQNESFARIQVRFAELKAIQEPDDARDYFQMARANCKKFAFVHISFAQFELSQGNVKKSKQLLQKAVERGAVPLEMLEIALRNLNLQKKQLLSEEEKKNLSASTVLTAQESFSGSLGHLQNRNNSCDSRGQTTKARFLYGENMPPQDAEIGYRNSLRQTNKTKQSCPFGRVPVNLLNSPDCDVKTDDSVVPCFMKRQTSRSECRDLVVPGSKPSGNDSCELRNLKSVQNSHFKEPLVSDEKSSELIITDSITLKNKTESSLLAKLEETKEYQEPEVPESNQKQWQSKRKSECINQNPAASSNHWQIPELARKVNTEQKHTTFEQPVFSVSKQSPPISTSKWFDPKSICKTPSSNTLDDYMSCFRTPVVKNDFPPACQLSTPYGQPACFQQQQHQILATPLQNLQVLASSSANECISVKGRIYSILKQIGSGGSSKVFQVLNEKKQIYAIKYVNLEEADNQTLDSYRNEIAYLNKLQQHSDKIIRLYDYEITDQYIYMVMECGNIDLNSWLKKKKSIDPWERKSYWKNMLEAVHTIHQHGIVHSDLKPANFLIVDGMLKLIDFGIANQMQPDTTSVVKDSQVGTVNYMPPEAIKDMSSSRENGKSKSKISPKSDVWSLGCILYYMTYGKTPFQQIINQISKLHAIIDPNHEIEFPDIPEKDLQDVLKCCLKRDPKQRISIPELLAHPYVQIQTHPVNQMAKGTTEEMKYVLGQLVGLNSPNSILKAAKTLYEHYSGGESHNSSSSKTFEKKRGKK

[5] = test system: T3, Receptor-type tyrosine-protein kinase FLT3 (Homo sapiens), P36888 [D835Y]; conditions: at 1 µM
T3 sequence (whole entry): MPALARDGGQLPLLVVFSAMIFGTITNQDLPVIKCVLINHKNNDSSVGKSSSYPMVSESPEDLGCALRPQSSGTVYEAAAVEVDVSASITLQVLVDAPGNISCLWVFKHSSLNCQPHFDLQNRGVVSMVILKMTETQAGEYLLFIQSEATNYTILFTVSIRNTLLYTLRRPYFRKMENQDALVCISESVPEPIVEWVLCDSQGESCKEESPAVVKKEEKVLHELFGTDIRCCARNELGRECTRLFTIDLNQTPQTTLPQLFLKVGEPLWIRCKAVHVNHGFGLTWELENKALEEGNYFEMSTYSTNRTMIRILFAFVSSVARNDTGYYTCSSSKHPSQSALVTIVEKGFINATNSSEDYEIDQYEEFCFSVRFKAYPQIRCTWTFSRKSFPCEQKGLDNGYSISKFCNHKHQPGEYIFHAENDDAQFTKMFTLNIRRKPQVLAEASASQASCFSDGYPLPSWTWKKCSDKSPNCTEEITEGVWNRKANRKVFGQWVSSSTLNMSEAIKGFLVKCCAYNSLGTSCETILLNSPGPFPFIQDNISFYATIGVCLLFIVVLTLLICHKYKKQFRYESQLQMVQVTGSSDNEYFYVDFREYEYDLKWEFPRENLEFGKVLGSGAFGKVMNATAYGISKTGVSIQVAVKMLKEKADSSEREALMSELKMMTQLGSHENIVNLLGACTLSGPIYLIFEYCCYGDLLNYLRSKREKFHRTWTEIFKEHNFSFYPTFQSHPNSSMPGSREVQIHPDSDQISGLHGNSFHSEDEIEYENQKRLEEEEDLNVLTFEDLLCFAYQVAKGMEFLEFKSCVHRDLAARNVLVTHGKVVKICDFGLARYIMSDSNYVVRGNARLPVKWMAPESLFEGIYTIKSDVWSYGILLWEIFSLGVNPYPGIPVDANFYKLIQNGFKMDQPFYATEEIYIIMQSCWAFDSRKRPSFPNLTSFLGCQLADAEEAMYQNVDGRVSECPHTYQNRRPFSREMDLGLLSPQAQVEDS

[6] = target: Vascular endothelial growth factor receptor 3 (Homo sapiens) (UniProt P35916); conditions: at 0.1 µM
Vascular endothelial growth factor receptor 3 (Homo sapiens), sequence (P35916 whole entry): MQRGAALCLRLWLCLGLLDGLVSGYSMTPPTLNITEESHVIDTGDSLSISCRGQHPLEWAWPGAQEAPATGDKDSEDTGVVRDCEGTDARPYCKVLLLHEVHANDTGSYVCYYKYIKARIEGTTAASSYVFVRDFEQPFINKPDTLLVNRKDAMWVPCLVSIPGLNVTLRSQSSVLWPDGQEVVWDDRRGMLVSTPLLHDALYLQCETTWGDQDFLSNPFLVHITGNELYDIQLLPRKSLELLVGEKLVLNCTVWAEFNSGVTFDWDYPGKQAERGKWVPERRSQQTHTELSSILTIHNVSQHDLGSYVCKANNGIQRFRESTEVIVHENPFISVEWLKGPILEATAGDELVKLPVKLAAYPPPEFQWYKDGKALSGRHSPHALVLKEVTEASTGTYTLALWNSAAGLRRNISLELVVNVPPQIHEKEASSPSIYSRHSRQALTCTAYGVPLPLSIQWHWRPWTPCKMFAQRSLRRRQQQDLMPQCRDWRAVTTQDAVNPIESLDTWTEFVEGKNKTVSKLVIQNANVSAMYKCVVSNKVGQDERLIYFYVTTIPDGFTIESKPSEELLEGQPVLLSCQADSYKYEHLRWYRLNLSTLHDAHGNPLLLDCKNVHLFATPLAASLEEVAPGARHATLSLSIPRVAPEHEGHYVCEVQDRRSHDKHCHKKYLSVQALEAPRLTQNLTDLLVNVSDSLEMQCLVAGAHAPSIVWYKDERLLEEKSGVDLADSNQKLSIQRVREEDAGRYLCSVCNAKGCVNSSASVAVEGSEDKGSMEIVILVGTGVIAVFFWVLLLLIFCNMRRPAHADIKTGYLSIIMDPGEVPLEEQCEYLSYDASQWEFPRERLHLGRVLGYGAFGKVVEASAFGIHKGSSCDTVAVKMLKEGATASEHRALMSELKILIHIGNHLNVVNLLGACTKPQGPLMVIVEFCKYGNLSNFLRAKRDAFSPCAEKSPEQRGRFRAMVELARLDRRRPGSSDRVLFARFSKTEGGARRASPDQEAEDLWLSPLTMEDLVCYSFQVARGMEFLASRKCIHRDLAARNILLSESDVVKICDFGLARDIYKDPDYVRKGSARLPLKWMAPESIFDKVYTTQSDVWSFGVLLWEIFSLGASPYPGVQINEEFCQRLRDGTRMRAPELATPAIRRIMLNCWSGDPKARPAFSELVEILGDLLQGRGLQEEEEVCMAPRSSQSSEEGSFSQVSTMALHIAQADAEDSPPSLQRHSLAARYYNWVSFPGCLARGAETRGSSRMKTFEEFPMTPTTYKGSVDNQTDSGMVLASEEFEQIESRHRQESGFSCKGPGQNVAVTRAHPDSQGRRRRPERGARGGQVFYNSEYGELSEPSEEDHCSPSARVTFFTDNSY

[7] = target: Vascular endothelial growth factor receptor 3 (Homo sapiens) (UniProt P35916); conditions: at 1 µM
[8] = target: Macrophage colony-stimulating factor 1 receptor (Homo sapiens) (UniProt P07333); conditions: at 0.1 µM
Macrophage colony-stimulating factor 1 receptor (Homo sapiens), sequence (P07333 whole entry): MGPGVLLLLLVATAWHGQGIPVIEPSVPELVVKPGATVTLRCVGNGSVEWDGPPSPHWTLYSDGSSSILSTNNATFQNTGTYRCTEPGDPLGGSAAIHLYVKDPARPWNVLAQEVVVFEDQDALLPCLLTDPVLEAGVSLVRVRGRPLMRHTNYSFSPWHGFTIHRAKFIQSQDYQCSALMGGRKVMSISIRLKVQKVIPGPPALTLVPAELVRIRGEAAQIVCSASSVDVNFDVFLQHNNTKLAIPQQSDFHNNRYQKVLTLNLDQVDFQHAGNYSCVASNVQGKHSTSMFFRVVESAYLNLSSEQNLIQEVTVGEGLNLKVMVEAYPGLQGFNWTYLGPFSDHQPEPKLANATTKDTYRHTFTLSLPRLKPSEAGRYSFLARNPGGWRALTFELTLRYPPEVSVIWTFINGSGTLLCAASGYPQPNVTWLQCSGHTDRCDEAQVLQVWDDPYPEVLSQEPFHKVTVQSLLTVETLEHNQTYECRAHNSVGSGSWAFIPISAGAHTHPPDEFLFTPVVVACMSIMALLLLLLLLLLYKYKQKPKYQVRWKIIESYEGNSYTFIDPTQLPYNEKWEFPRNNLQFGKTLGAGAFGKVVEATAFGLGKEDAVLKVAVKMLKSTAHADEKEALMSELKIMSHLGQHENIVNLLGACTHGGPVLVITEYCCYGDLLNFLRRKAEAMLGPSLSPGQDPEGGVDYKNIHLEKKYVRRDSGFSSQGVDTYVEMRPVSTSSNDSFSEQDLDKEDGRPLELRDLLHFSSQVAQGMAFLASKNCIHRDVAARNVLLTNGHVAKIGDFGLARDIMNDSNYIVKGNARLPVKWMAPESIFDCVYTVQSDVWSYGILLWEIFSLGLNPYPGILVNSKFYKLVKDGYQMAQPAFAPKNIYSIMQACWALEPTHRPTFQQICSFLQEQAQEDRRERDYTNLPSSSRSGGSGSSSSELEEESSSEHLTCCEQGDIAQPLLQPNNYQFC

[9] = target: Macrophage colony-stimulating factor 1 receptor (Homo sapiens) (UniProt P07333); conditions: at 1 µM
[10] = target: Tyrosine-protein kinase Fyn (Homo sapiens) (UniProt P06241); conditions: at 0.1 µM
Tyrosine-protein kinase Fyn (Homo sapiens), sequence (P06241 2-537 limits assumed): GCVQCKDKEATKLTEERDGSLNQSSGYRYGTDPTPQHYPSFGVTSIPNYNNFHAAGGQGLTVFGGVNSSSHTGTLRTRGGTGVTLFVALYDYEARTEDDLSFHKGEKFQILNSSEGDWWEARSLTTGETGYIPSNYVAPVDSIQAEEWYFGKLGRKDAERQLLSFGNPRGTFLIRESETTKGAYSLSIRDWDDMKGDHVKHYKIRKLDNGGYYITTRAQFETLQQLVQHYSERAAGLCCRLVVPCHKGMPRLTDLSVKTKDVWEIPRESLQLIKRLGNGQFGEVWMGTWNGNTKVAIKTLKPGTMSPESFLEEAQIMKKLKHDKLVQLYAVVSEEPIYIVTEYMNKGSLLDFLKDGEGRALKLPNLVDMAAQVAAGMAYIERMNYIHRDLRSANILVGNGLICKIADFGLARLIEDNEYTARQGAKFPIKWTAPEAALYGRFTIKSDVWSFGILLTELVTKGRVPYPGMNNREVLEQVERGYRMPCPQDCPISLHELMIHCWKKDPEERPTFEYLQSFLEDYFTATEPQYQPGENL

CCc1ccc(Oc2nccc(-c3c(-c4ccc(F)cc4)ncn3C3CCNCC3)n2)cc1
inhibition [1]: -3%
inhibition [2]: 4.18%
inhibition [3]: 6.93%
inhibition [4]: 5.58%
inhibition [5]: 7.51%
inhibition [6]: 6.35%
inhibition [7]: 4.74%
inhibition [8]: 1.36%
inhibition [9]: 6.16%
inhibition [10]: 1.83%

CS(=O)(=O)CCNCc1ccc(-c2ccc3ncnc(Nc4ccc(OCc5ccccc5)c(Br)c4)c3c2)o1
inhibition [1]: 5.79%
inhibition [2]: 3.69%
inhibition [3]: 3.81%
inhibition [4]: 11.1%
inhibition [5]: -0.11%
inhibition [6]: -7.55%
inhibition [7]: -9.98%
inhibition [8]: -1.9%
inhibition [9]: 6.06%
inhibition [10]: -0.04%

COc1ccc2cc(-c3c(-c4ccncc4)nc(-c4ccc(S(C)(=O)=O)cc4C)n3C)ccc2c1
inhibition [1]: 18.2%
inhibition [2]: 4.66%
inhibition [3]: 4.49%
inhibition [4]: 11.5%
inhibition [5]: -2.55%
inhibition [6]: 4.4%
inhibition [7]: 10.1%
inhibition [8]: 0.81%
inhibition [9]: -1.08%
inhibition [10]: 1.95%

O=C(Nc1n[nH]c2cc(-c3cc(F)ccc3F)ccc12)C1CC1
inhibition [1]: 10.9%
inhibition [2]: 4.33%
inhibition [3]: 3.61%
inhibition [4]: 8.84%
inhibition [5]: -2.14%
inhibition [6]: 0.33%
inhibition [7]: 1.03%
inhibition [8]: -1.77%
inhibition [9]: 2.78%
inhibition [10]: 2.47%

O=C(Nc1n[nH]c2nc(-c3ccco3)ccc12)C1CC1
inhibition [1]: -0.33%
inhibition [2]: 1.81%
inhibition [3]: 0.82%
inhibition [4]: 1.09%
inhibition [5]: 3.83%
inhibition [6]: -1.89%
inhibition [7]: 2.09%
inhibition [8]: -1.01%
inhibition [9]: 2.62%
inhibition [10]: 1.1%

NCc1ccc(-n2c(-c3nonc3N)nc3cnccc32)cc1
inhibition [1]: 6.1%
inhibition [2]: 3.75%
inhibition [3]: 3.27%
inhibition [4]: 19.4%
inhibition [5]: 6.04%
inhibition [6]: 6.13%
inhibition [7]: 7.01%
inhibition [8]: 12.5%
inhibition [9]: 49.6%
inhibition [10]: 1.24%

O=C(Nc1n[nH]c2nc(-c3ccc(O)cc3)c(Br)cc12)C1CC1
inhibition [1]: 13.2%
inhibition [2]: 6.21%
inhibition [3]: 5.59%
inhibition [4]: 10.2%
inhibition [5]: 27.1%
inhibition [6]: 18.3%
inhibition [7]: 60.9%
inhibition [8]: 3.87%
inhibition [9]: 6.92%
inhibition [10]: 5.98%

NC(=O)Cc1ccccc1Oc1nccc(-c2c(-c3ccc(F)cc3)ncn2C2CCNCC2)n1
inhibition [1]: 1.22%
inhibition [2]: 3.44%
inhibition [3]: 2.54%
inhibition [4]: 5.28%
inhibition [5]: 1.28%
inhibition [6]: 1.36%
inhibition [7]: -0.28%
inhibition [8]: 0.18%
inhibition [9]: 1.47%
inhibition [10]: 2.4%

Fc1ccc(-c2ncn(C3CCNCC3)c2-c2ccnc(Oc3ccc(Oc4ccccc4)cc3)n2)cc1
inhibition [1]: 4.8%
inhibition [2]: 4.45%
inhibition [3]: 6.8%
inhibition [4]: 6.67%
inhibition [5]: -1.89%
inhibition [6]: 3.28%
inhibition [7]: 1.1%
inhibition [8]: 2.27%
inhibition [9]: 3.02%
inhibition [10]: 2.65%

CN(C)CCOc1ccc(-c2cc(-c3ccc4c(c3)CCC4=NO)c(-c3ccncc3)o2)cc1
inhibition [1]: -0.58%
inhibition [2]: 1.65%
inhibition [3]: -0.86%
inhibition [4]: 1.31%
inhibition [5]: -3.1%
inhibition [6]: -0.84%
inhibition [7]: -0.94%
inhibition [8]: -3.24%
inhibition [9]: -0.1%
inhibition [10]: 1.29%

O=C1Nc2ccccc2/C1=C/Nc1ccc(-n2cncn2)cc1
inhibition [1]: 12.4%
inhibition [2]: 4.56%
inhibition [3]: 2.82%
inhibition [4]: 22.4%
inhibition [5]: 45.8%
inhibition [6]: 16.8%
inhibition [7]: 40.2%
inhibition [8]: 6.47%
inhibition [9]: 34.5%
inhibition [10]: 2.68%

Cc1ccc(C(=O)NC2CCC2)cc1-c1ccc(C(=O)NCC2CC2)cc1
inhibition [1]: 5.58%
inhibition [2]: 4.95%
inhibition [3]: 2.15%
inhibition [4]: 4.58%
inhibition [5]: 8.02%
inhibition [6]: 1.24%
inhibition [7]: 1%
inhibition [8]: -2.9%
inhibition [9]: 4.65%
inhibition [10]: 0.98%

NC(=O)c1ccc(Oc2nccc(-c3c(-c4ccc(F)cc4)ncn3C3CCNCC3)n2)cc1
inhibition [1]: 4.67%
inhibition [2]: 5.93%
inhibition [3]: 9.34%
inhibition [4]: 8.68%
inhibition [5]: 1.08%
inhibition [6]: 7.32%
inhibition [7]: 4.57%
inhibition [8]: 5.61%
inhibition [9]: 6.15%
inhibition [10]: 2.66%

COc1ccc(-c2ccc3c(NC(=O)C4CC4)n[nH]c3n2)cc1
inhibition [1]: 3.42%
inhibition [2]: 3.2%
inhibition [3]: 0.74%
inhibition [4]: 5.12%
inhibition [5]: 5.49%
inhibition [6]: 1.77%
inhibition [7]: 1.31%
inhibition [8]: 1.02%
inhibition [9]: 1.62%
inhibition [10]: 1.9%

O=C(Nc1n[nH]c2cc(-c3ccccc3)ccc12)C1CC1
inhibition [1]: 5.87%
inhibition [2]: 5.16%
inhibition [3]: 2.83%
inhibition [4]: 5.95%
inhibition [5]: 4.54%
inhibition [6]: 16.2%
inhibition [7]: 16.9%
inhibition [8]: 4.54%
inhibition [9]: 5.1%
inhibition [10]: 1.14%

O=C1NC(=O)C(c2cccc(Cl)c2)=C1Nc1ccc(Cl)c(C(=O)O)c1
inhibition [1]: 2.04%
inhibition [2]: 4.93%
inhibition [3]: 2.75%
inhibition [4]: 5.47%
inhibition [5]: -3.79%
inhibition [6]: 3.32%
inhibition [7]: 12.2%
inhibition [8]: -0.3%
inhibition [9]: 10.7%
inhibition [10]: 0.43%
